# Assay results as given in PubChem BioAssay (NCATS).
# Values joined by “and” are separate entries in the source; they are usually repeats but may differ in a detail not shown here. Identical values can stand only once. Results filed as inconclusive are left out. Unmarked numbers belong to inactive results. Active and inactive are the calls of the source. Calls follow the shape of the dose curve; as a rule, active = well fitted inhibition curve with a large enough effect; inconclusive = small, poorly fitted or top-dose-only effect; inactive = flat fitted curve, though single readings scatter.
# How the values were obtained:
# PC49 = experiment: qHTS profiling for inhibitors of Plasmodium falciparum proliferation (AID 504749); conditions: P. falciparum in erythrocytes, SYBR Green DNA, 72 h; series mostly up to 28.7 µM
# Procedure, shortened: (§1)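 Infected RBCs, 0.3% parasitemia/2.5% Hct final; cpd 72 h, 37 C, 5% CO2; lysis buffer with saponin/triton/SYBR Green I, o/n RT dark; FI 485/535; norm. to artemisinin (0.29 uM) and DMSO.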
# SC27B = experiment: as above; conditions: P. falciparum in erythrocytes, SYBR Green DNA, 72 h; series mostly up to 28.7 µM
# Procedure, shortened: as §1
# TAB109 = experiment: as above; conditions: P. falciparum in erythrocytes, SYBR Green DNA, 72 h; series mostly up to 28.7 µM
# Procedure, shortened: as §1
# TAB113 = experiment: as above; conditions: P. falciparum in erythrocytes, SYBR Green DNA, 72 h; series mostly up to 28.7 µM
# Procedure, shortened: as §1
# TAB165 = experiment: as above; conditions: P. falciparum in erythrocytes, SYBR Green DNA, 72 h; series mostly up to 28.7 µM
# Procedure, shortened: as §1
# W2 = experiment: as above; conditions: P. falciparum in erythrocytes, SYBR Green DNA, 72 h; series mostly up to 28.7 µM
# Procedure, shortened: as §1
# CRL-7250 = normal cell line; experiment: Cytotoxic Profiling of Annotated Libraries Using Quantitative High-Throughput Screening (AID 1296008); conditions: Five cell lines viability, CellTiter-Glo ATP luminescence, 48-72 h; max response: stronger effect = lower value; as to max response: % is scaled to controls: 0 for no effect and ±100 for the full control effect
# Procedure, shortened: (§2)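 Cytotoxicity was measured as CellTiter-Glo ATP luminescence, read after 10 min at room temperature. Compound treatment of the cells lasted 48 or 72 hr at 37 degrees Celsius in a qHTS format.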
# HEK293 = experiment: as above; conditions: Five cell lines viability, CellTiter-Glo ATP luminescence, 48-72 h; max response: stronger effect = lower value
# Procedure, shortened: as §2
# HaCat = experiment: as above; conditions: Five cell lines viability, CellTiter-Glo ATP luminescence, 48-72 h; max response: stronger effect = lower value
# Procedure, shortened: as §2
# KB-3-1 = experiment: as above; conditions: Five cell lines viability, CellTiter-Glo ATP luminescence, 48-72 h; max response: stronger effect = lower value
# Procedure, shortened: as §2
# Also: nearly all actives have a fitted effect of over 60% in size.
# Potency is read from the fitted curve at half-maximal effect.
structure (smiles),measurement,setting,value
COC(=O)[C@@H](N)CCCN=C(N)N[N+](=O)[O-],Potency,PC49,inactive
same,Potency,SC27B,inactive
same,Potency,TAB109,inactive
same,Potency,TAB113,inactive
same,Potency,TAB165,inactive
same,Potency,W2,inactive
same,outcome,CRL-7250,inactive
same,max response,HEK293,0.845%
same,max response,HaCat,-4.22%
same,max response,KB-3-1,9.25%
C[C@]12CCC(=O)C(O)=C1CC[C@@H]1[C@H]3CCC(=O)[C@@]3(C)CC[C@@H]12,Potency,PC49,inactive
same,Potency,W2,inactive
same,max response,CRL-7250,-0.395%
same,max response,HEK293,-10.2%
same,max response,HaCat,-3.05%
same,max response,KB-3-1,3.15%
CCCCCCCCCCCCCCCC[N+](C)(C)C,Potency,PC49,inactive
same,Potency,SC27B,12.6 µM (active)
same,Potency,TAB113,8.91 µM (active)
same,Potency,W2,6.75 µM (active)
same,Potency,CRL-7250,6.68 µM (active)
same,Potency,HEK293,5.96 µM (active)
same,Potency,HaCat,2.11 µM (active)
O=C(N[C@@H](COc1ccc2[nH]c(=O)[nH]c2c1)c1ccccc1)c1cccn(Cc2ccc(F)c(F)c2)c1=O,max response,CRL-7250,-47.2%
same,max response,HEK293,-35.2% and -9.78%
same,max response,HaCat,-18%
same,max response,KB-3-1,-0.47%
C[C@H]([C@H](O)CCC(C)(C)O)[C@H]1CC[C@@]2(O)C3=CC(=O)[C@@H]4C[C@@H](O)[C@@H](O)C[C@]4(C)[C@@H]3CC[C@]12C,max response,CRL-7250,-2.7%
same,outcome,HEK293,inactive
same,outcome,HaCat,inactive
same,max response,KB-3-1,-1.89%
O=C(O)C(Cl)Cl,Potency,PC49,inactive
same,Potency,SC27B,inactive
same,Potency,TAB109,inactive
same,Potency,TAB113,inactive
same,Potency,TAB165,inactive
same,Potency,W2,inactive
same,outcome,CRL-7250,inactive
same,outcome,HEK293,inactive
same,outcome,HaCat,inactive
same,max response,KB-3-1,-7.1% and -3.84%
CCOCCOC(C)=O,max response,CRL-7250,-13%
same,max response,HEK293,-1.29%
same,max response,HaCat,-11.2%
same,max response,KB-3-1,-19.2%
C[C@@]12OC(=O)[C@]1([C@@H](O)[C@@H]1C=CCCC1)NC(=O)[C@H]2CCCl,Potency,CRL-7250,0.209 µM (active)
same,Potency,HEK293,0.0743 µM (active)
same,Potency,HaCat,16.6 µM (active)
same,Potency,KB-3-1,0.418 µM (active)
CC(Cc1ccc(O)cc1)NCC(O)c1cc(O)cc(O)c1 (configuration not stated),max response,CRL-7250,3.52%
same,max response,HEK293,-1.83%
same,max response,HaCat,-18.5%
same,max response,KB-3-1,6.39%
Nc1ccc(Sc2ccc(N)cc2)cc1,max response,CRL-7250,-36.8%
same,max response,HEK293,-4.95%
same,max response,KB-3-1,-8.88%
Oc1ccc2c3c1O[C@H]1c4[nH]c5c(c4C[C@@]4(O)[C@@H](C2)N(CC2CC2)CC[C@]314)C[C@@]1(O)[C@H]2Cc3ccc(O)c4c3[C@@]1(CCN2CC1CC1)[C@H]5O4,outcome,CRL-7250,inactive
same,outcome,HEK293,inactive
same,max response,HaCat,-0.228%
same,outcome,KB-3-1,inactive
C#CC1(O)CCC2C3CCC4=CC(=O)CCC4(C)C3CCC21C (configuration not stated),Potency,PC49,inactive
same,Potency,SC27B,inactive
same,Potency,TAB109,inactive
same,Potency,TAB113,inactive
same,Potency,TAB165,inactive
same,Potency,W2,inactive
same,max response,CRL-7250,-20.8%
same,max response,HEK293,-10.4%
same,max response,HaCat,-0.0987%
same,max response,KB-3-1,-11.2%
COc1cc2cc(c1Cl)N(C)C(=O)C[C@H](OC(=O)C(C)C)[C@]1(C)O[C@H]1[C@H](C)[C@@H]1C[C@@](O)(NC(=O)O1)[C@H](OC)C=CC=C(C)C2,max response,CRL-7250,-68.5%
same,max response,HEK293,-91.4%
same,max response,HaCat,-21.1%
same,Potency,KB-3-1,0.332 µM (active)
C[C@@H]1CC[C@H]2[C@@H](C)C(=O)O[C@@H]3O[C@@]4(C)CC[C@H]1[C@]32OO4,max response,CRL-7250,-21.1%
same,Potency,HEK293,1.66 µM (active)
same,max response,HaCat,-10.9%
same,max response,KB-3-1,-6.88%
O=C1C(I)=CC(=C(c2cc(I)c(O)c(I)c2)c2ccccc2C(=O)O)C=C1I,outcome,CRL-7250,inactive
same,max response,HEK293,-13.3%
same,outcome,HaCat,inactive
same,max response,KB-3-1,-3.52% and 5.85%
NC1=NC(=O)N2CC12 (configuration not stated),Potency,PC49,inactive
same,Potency,SC27B,inactive
same,Potency,TAB113,inactive
same,Potency,CRL-7250,11.8 µM (active)
same,Potency,HEK293,8.33 µM (active)
same,outcome,HaCat,inactive
same,max response,KB-3-1,6.64%
CC(=O)[O][Hg][c]1ccccc1,Potency,SC27B,4.47 µM (active)
same,Potency,TAB109,4.47 µM (active)
same,Potency,TAB113,7.08 µM (active)
same,Potency,TAB165,4.47 µM (active)
CCCCCCCCCC(CC)c1ccc(S(=O)(=O)O)cc1 (configuration not stated),Potency,SC27B,inactive
same,Potency,TAB109,inactive
same,Potency,TAB113,inactive
same,Potency,TAB165,inactive
CC[C@@H]1[C@@H](C)O[C@@](O)([C@@H](C)[C@H](O)[C@H](C)[C@H]2OC(=O)C=CC=C[C@@H](C)[C@@H]([C@@H](C)[C@@H](O)[C@H](C)[C@@]3(O)C[C@H](O[C@H]4C[C@H](O)[C@H](O)[C@H](C)O4)[C@H](CC)[C@@H](C)O3)OC(=O)C=CC=C[C@@H]2C)C[C@H]1O[C@H]1C[C@H](O)[C@H](O)[C@H](C)O1,Potency,HEK293,1.18 µM (active)
same,Potency,HaCat,3.32 µM (active)
same,Potency,KB-3-1,5.9 µM (active)
CN[C@@H]1C[C@@H](c2ccc(Cl)c(Cl)c2)c2ccccc21,Potency,TAB113,inactive
same,Potency,W2,4.78 µM (active)
same,max response,KB-3-1,-9.15%
Nc1ccc(N=Nc2ccccc2)cc1,max response,KB-3-1,-15.1%
NC(=O)CN1CC(O)CC1=O (configuration not stated),Potency,PC49,inactive
same,Potency,SC27B,inactive
same,Potency,TAB109,inactive
same,Potency,TAB113,inactive
same,Potency,TAB165,inactive
same,Potency,W2,inactive
same,max response,KB-3-1,3.82%
COC[C@H]1OC(=O)c2coc3c2[C@@]1(C)C1=C(C3=O)[C@@H]2CC[C@H](O)[C@@]2(C)C[C@@H]1OC(C)=O,max response,HaCat,-14.2%
same,max response,KB-3-1,-14.9%
CCCN(CCC)c1c([N+](=O)[O-])cc(S(N)(=O)=O)cc1[N+](=O)[O-],Potency,HaCat,68.6 µM (active)
same,max response,KB-3-1,-9.77%
O=[N+]([O-])c1c2ccccc2cc2ccccc12,max response,HEK293,-16%
same,max response,HaCat,3.41%
same,max response,KB-3-1,-16.7%
O=[N+]([O-])c1cc([N+](=O)[O-])c2ccccc2c1,outcome,HaCat,inactive
same,max response,KB-3-1,-6.84%
CN1C2CCC1CC(OC(=O)c1cc(Cl)cc(Cl)c1)C2 (configuration not stated),Potency,PC49,inactive
same,Potency,SC27B,inactive
same,Potency,TAB109,inactive
same,Potency,TAB113,inactive
same,Potency,TAB165,inactive
same,Potency,W2,10.7 µM (active)
CC(C)NC(C)Cc1ccc(I)cc1 (configuration not stated),Potency,PC49,inactive
same,Potency,SC27B,inactive
same,Potency,TAB109,inactive
same,Potency,TAB113,inactive
same,Potency,TAB165,inactive
same,Potency,W2,10.7 µM (active)
same,max response,KB-3-1,2.96%
c1cc2ccc3cccc4ccc(c1)c2c34,max response,KB-3-1,-15.2%
COc1nn(CSP(=S)(OC)OC)c(=O)s1,Potency,HEK293,21.7 µM (active)
same,outcome,HaCat,inactive
same,max response,KB-3-1,-23.4%
